Active and inactive are the calls of the source. How the source made its calls: active means hit-call score of the fitted dose curve at least 0.9, where 1 is the maximum; inactive means score below 0.9.

The AC50 is the midpoint of the concentration-response curve, whichever way the signal moves.

Chain of CCAAT/enhancer-binding protein beta (Homo sapiens) (P17676 whole entry, looked up, the tested form may be a part): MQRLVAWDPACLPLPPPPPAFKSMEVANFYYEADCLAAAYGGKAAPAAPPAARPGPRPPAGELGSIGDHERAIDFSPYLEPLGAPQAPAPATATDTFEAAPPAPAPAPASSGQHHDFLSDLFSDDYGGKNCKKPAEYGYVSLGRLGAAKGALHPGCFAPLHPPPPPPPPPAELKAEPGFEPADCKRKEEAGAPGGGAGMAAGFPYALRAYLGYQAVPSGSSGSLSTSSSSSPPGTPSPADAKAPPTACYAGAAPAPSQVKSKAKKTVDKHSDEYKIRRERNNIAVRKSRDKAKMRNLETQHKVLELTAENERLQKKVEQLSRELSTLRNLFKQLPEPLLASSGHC

Test system in one test: not listed separately
In words: ATG_CRE_CIS: Attagene CIS-FACTORIAL HepG2 Assay for human cAMP Responsive Element (CRE) binding protein 3 (AID 2282926). Particulars: HepG2 CRE cis-reporter, Attagene multiplexed mRNA; actives raise or lower the signal. In short, it runs like this: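 We dosed HepG2 cells bearing multiple cis-promoter reporter units for 24 h and measured reporter mRNA by RT-PCR with capillary electrophoresis detection. Bidirectional concentration-response fitting used DMSO as negative control.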
As to `CCOP(=S)(OCC)SCn1nnc2ccccc2c1=O`, the outcome was inactive.

Regarding `CC(C)(C)OOC(C)(C)C`, the result was inactive.

For `Nc1ccc(Sc2ccc(N)cc2)cc1`, the call was inactive.

With `CN(C)C(=O)Cl`, the result was inactive.

With `CCCCc1ccc(O)cc1`, the call was inactive.

For `c1ccc(OP(Oc2ccccc2)Oc2ccccc2)cc1`, the result was inactive.

`CC(Cl)(Cl)C(=O)O`: the compound was called inactive.

With `OCC(F)(F)OC(F)(F)C(F)(F)OC(F)(F)C(F)(F)OC(F)(F)CO`, the AC50 was 35.5 µM (active).

Regarding `O=C(O)C1C(C(=O)O)C2(Cl)C(Cl)=C(Cl)C1(Cl)C2(Cl)Cl` (configuration not stated), the compound was classed as inactive.

As for `O=P1(N(CCCl)CCCl)NCCCO1` (configuration not stated), the compound was classed as inactive.

For the compound `O=C(O)C(F)(OC(F)(F)C(F)(F)C(F)(F)F)C(F)(F)F` (configuration not stated), the call was inactive.

As for `CCCCc1ccccc1`, the outcome was inactive.

In the case of `N#Cc1cc([N+](=O)[O-])ccc1N`, the call was inactive.

In a further test the target is CCAAT/enhancer-binding protein beta (Homo sapiens) (UniProt P17676). In words: ATG_C_EBP_CIS: Attagene CIS-FACTORIAL HepG2 Assay for human CCAAT/Enhancer Binding Protein (C/EBP) beta (AID 2282927). Particulars: HepG2 Attagene cis-factorial transcription factor reporter; actives raise or lower the signal. Put shortly:
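Endogenous C/EBPb-driven reporter transcripts measured in transfected human HepG2 cells at 24 h via RT-PCR and capillary electrophoresis of labelled fragments. Activity fitted in both directions relative to DMSO baseline.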
For `CCOS(=O)(=O)OCC`, the outcome was inactive.

Turning to `ClC(Cl)(Cl)c1ccccc1`, the outcome was inactive.

On to `CC(C)(C)N(NC(=O)c1ccc(Cl)cc1)C(=O)c1ccccc1`, for which the outcome was inactive.

As for `CCN(CC)c1ccccc1`, the result was inactive.

On to `CCCCN(CCCC)SN(C)C(=O)Oc1cccc2c1OC(C)(C)C2`, for which the result was inactive.

Take `CCOP(=S)(OCC)SCSCC`: the outcome was inactive.

Turning to `CCCCCCCc1ccc(O)cc1`, the outcome was inactive.

With `O=C(O)C=CC(F)(C(F)(F)F)C(F)(F)F`, the result was inactive.

For `CC(Cc1ccc(OCC(=O)O)cc1)NCC(O)c1csc(C(F)(F)F)n1` (configuration not stated), the result was inactive.

With `CCC(C)(C)c1ccc(O)cc1`, the result was inactive.

As to `O=S(=O)(F)C(F)(F)C(F)(F)C(F)(F)C(F)(F)C(F)(F)C(F)(F)C(F)(F)C(F)(F)F`, the result was inactive.

As for `N#Cc1c(-c2ccc(Cl)cc2)[nH]c(C(F)(F)F)c1Br`, the AC50 is 34.2 nM (active).

As to `O=P(Oc1ccccc1)(Oc1ccccc1)Oc1ccccc1`, the outcome was inactive.

Take `O=[N+]([O-])c1ccc(Cl)c(Cl)c1`: the result was inactive.

As for `C/C(=N\NC(=O)Nc1cc(F)cc(F)c1)c1ncccc1C(=O)O`, the outcome was inactive.

In the case of `Nc1ccc(Cl)cc1`, the outcome was inactive.

Consider `CC(O)C#N` (configuration not stated), for which the outcome was inactive.

As to `C=C(C)C(=O)OCC1CO1` (configuration not stated), the outcome was inactive.

As for `CCCCN(CC)C(=O)SCCC`, the outcome was inactive.

As for `CCCCN(CCCC)N=O`, the outcome was inactive.

Consider `ClC(Cl)c1ccccc1`, for which the outcome was inactive.

On to `c1ccc2c(c1)sc1ccccc12`, for which the outcome was inactive.

As to `Cc1ccc([N+](=O)[O-])cc1C`, the result was inactive.

Take `CCC1(c2ccccc2)C(=O)N=C(O)NC1=O` (configuration not stated): the outcome was inactive.

As for `OCC(F)(F)OC(F)(F)C(F)(F)OC(F)(F)CO`, the outcome was inactive.

As for `CCOP(=S)(Oc1ccc([N+](=O)[O-])cc1)c1ccccc1` (configuration not stated), the result was inactive.

Consider `CCOP(=S)(OCC)SCn1nnc2ccccc2c1=O`, for which the outcome was inactive.

For the compound `CC(C)(C)OOC(C)(C)C`, the outcome was inactive.

As to `Nc1ccc(Sc2ccc(N)cc2)cc1`, the result was inactive.

Take `CN(C)C(=O)Cl`: the result was inactive.

`CCCCc1ccc(O)cc1`: the result was inactive.

As for `c1ccc(OP(Oc2ccccc2)Oc2ccccc2)cc1`, the result was inactive.

Regarding `CC(Cl)(Cl)C(=O)O`, the outcome was inactive.

For the compound `OCC(F)(F)OC(F)(F)C(F)(F)OC(F)(F)C(F)(F)OC(F)(F)CO`, the outcome was inactive.

As for `O=C(O)C1C(C(=O)O)C2(Cl)C(Cl)=C(Cl)C1(Cl)C2(Cl)Cl` (configuration not stated), the result was inactive.

Take `O=P1(N(CCCl)CCCl)NCCCO1` (configuration not stated): the result was inactive.

With `O=C(O)C(F)(OC(F)(F)C(F)(F)C(F)(F)F)C(F)(F)F` (configuration not stated), the outcome was inactive.

As to `CCCCc1ccccc1`, the outcome was inactive.

Consider `N#Cc1cc([N+](=O)[O-])ccc1N`, for which the outcome was inactive.

These data come from PubChem BioAssay (EPA / NIEHS).
